# Data: PubChem BioAssay (Tox21)
# Results filed as inconclusive are left out. Active and inactive are the calls of the source. Calls come from the whole dose curve; as a rule, active = well fitted cell-killing curve with a large enough effect in the repeat runs; inconclusive = weak or mixed curves, or effect the other way; inactive = no such curve, though single readings can be large or run the other way.
# Assay: qHTS assay for identifying genotoxic compounds that show differential cytotoxicity against isogenic chicken DT40 cell lines with known DNA damage response pathways - wild type cell line (AID 743012); note: nearly all actives have a fitted effect of over 60% in size
# Settings: DT40 wild type chicken cells viability, CellTiter-Glo, 40 h; series mostly up to 68.4 µM; activity change, negative = cytotoxicity: at the top concentration
# From the text: U.S. Tox21 Program National Center for Advancing Translational Sciences [NCATS] NIH Chemical Genomics Center [NCGC] U.S. Environmental Protection Agency [EPA] National Institutes of Environmental Health Sciences [NIEHS] National Toxicology Program [NTP] U.S. Food and Drug Administration [FDA] Tox21 Assay Overview: DNA repair pathways play a critical role in cellular homeostasis by repairing DNA damage induced by endogenous processes and xenobiotics. Isogenic chicken DT40 cell lines deficient in different DNA repair pathways can be used to identify genotoxic compounds and aid in characterizing the nature of the DNA damage induced. Two DNA repair-deficient cell lines with disrupted genes, Rad54/Ku70 or Rev3, were used to screen the Tox21 10K compound library. Possible genotoxicity was based on the presence of a significant increase in cytotoxicity in one or more of the DNA repair-deficient cell lines compared to that observed in the parental DNA repair-proficient cell line. CellTiter Glo viability assay (Promega, Madison, WI) was used to measure cell viability in these cells after compound treatment. This assay includes the data from the wild type cell line.
# Tox21 Assay Protocol Summary: 300 DT40 wild type cells in 5 uL/well were dispensed into white, solid-bottom 1536-well plates using a Multidrop Combi (ThermoFisher Scientific, Waltham, MA) dispenser. After the assay plates were incubated at 37 C/5% CO2 for approximately 0.5 hour, 23 nL of compounds dissolved in DMSO, positive controls or DMSO only was transferred into the assay plate by a pintool work station (Kalypsys, San Diego, CA). The assay plates were incubated at 37 C/5% CO2 for 40 hours. After 5 uL per well of CellTiter-Glo reagent was added into each well of the assay plates, the plates were incubated for 30 min at room temperature and the luminescence intensity of the plates was measured using a ViewLux (PerkinElmer, Shelton, CT) plate reader.
# % is set by controls: 0 for no effect and ±100 for the full control effect; potency is the fitted concentration of half-maximal effect.
Structure (SMILES),Potency,"activity change, negative = cytotoxicity"
Cc1nc2ccccc2n1Cc1ccc(Cl)cc1,2.11 µM (active),
C=CCCCCCC,,2.89% (inactive)
Cn1c(=O)c2c(ncn2CC(O)CO)n(C)c1=O (stereo not given),,3.04% [at 31.4 µM] (inactive)
Nc1cnn([C@@H]2O[C@H](CO)[C@@H](O)[C@H]2O)c(=O)n1,27.3 µM (active),
O=C(NS(=O)(=O)/C=C/c1cccs1)c1ccc(F)cc1Br,,1.46% (inactive)
Cc1cccc(OCCOc2cccc(C)c2)c1,,9.14% [at 95 µM] (inactive)
CN1CCC(=C2c3ccccc3CCc3sccc32)CC1,6.68 µM (active),
O=C(/C=C/c1ccc(O)c(O)c1)O[C@@H]1C[C@](O)(C(=O)O)C[C@@H](O)[C@H]1O,,-1.33% [at 95 µM] (inactive)
COC(=O)C(C)=O,,4.08% [at 95 µM] (inactive)
c1ccc(OCc2ccc(CCCN3CCOCC3)cc2)cc1,0.531 µM (active),
O=C(O)Cc1sc(-c2ccccc2)nc1-c1ccc(Cl)cc1,inactive,
O=C1c2cccc(O)c2C(=O)c2c(O)cc(CO)cc21,,-2.59% (inactive)
CC1=CC(=O)/C(=C(/C)O)C(=O)O1,,-16% (inactive)
CCCCOCCOCCOCCOCCO,,-24% (inactive)
CCCCOC(=O)/C=C\C(=O)OCCCC,,13.7% [at 95 µM] (inactive)
Oc1ccc(C(O)CNCCCCCCNCC(O)c2ccc(O)c(O)c2)cc1O (stereo not given),26.6 µM (active),
Nc1nc(N)c(-c2ccccc2)s1,,-3.18% (inactive)
CCCCOc1cc(C(=O)OCCN(CC)CC)ccc1N,10.1 µM (active),
COCCCCCCCCOCCC[Si](C)(O[Si](C)(C)C)O[Si](C)(C)C,5.45 µM (active),
CCN(CC)CCOC(=O)C1(c2ccccc2)CCCC1,26.6 µM (active),

Structure (SMILES),Potency,"activity change, negative = cytotoxicity"
O=C(Cl)c1c(Cl)cccc1Cl,,-0.536% [at 95 µM] (inactive)
CC(C)(C)c1cc(CO)cc(C(C)(C)C)c1O,31.2 µM (active),
CCCCC(CC)(CO)CO,,-17.1% (inactive)
C=CC(=O)OCC(C)OCC(C)OCC(C)OC(=O)C=C (stereo not given),15.4 µM (active),
SC1CCCC1,,7.53% (inactive)
CC(C)NCC(O)c1cc(O)cc(O)c1 (stereo not given),,2.67% (inactive)
O=C(O)Cc1cc(I)c(Oc2ccc(O)c(I)c2)c(I)c1,inactive,
CC(C(=O)O)c1ccc(C(=O)c2ccccc2)s1 (stereo not given),,1.62% [at 31.4 µM] (inactive)
Cc1ccc2c(ccc3ccccc32)c1,,-1.09% [at 95 µM] (inactive)
O=C(O)Cn1c(C(=O)Nc2nc(-c3ccccc3Cl)cs2)cc2ccccc21,,4.52% (inactive)
N#CCCNCCC#N,,19.9% [at 95 µM] (inactive)
CN(C)C/C=C(/c1ccc(Br)cc1)c1cccnc1,29.8 µM (active),
NCCCN(CCO)CCO,,-0.0457% (inactive)
Nc1ccc(C(=O)Nc2ccccc2N)cc1,1.5 µM (active),
CC(C)NCC(O)COc1ccc(CC(N)=O)cc1 (stereo not given),,-0.142% (inactive)
CC[C@@H]1C[C@H](N(Cc2cc(C(F)(F)F)cc(C(F)(F)F)c2)C(C)=O)c2cc(C(F)(F)F)ccc2N1C(=O)OC(C)C,27.3 µM (active),
CCCOc1ccc2nc(NC(=O)OC)[nH]c2c1,0.237 µM (active),
CCCCCCc1ccc(N)cc1,19.3 µM (active),
C[C@H](CCC(=O)O)[C@H]1CC[C@H]2[C@@H]3[C@H](O)C[C@@H]4C[C@H](O)CC[C@]4(C)[C@H]3CC[C@]12C,inactive,
O=C(C(=O)c1ccc(Br)cc1)c1ccc(Br)cc1,,0.235% [at 31.4 µM] (inactive)
